Test results as given in ChEMBL document CHEMBL4513216, “Probing the Open Global Health Chemical Diversity Library for Multistage-Active Starting Points for Next-Generation Antimalarials” (ACS Infect Dis, 2020).
Hit rate of the full screen: of about 69,000 compounds, about 8,600 (12%) showed an effect of 50% or more. This excerpt belongs to a sample that is enriched for strong results.

The molecules below were run on Plasmodium berghei (assay: Screen against P. berghei liver stage (PbLuc), transformed with Luciferase, at 10uM). Details: tested at 10 uM.
Assay type: functional, HepG2
Work on `Cc1nsc(NC(=O)N2CCc3sccc3C2)n1` yielded an INHIBITION of 24.1%. `COCC1Cn2nnc(-c3cnn(C)c3)c2CN1Cc1ccsc1` (stereo unspecified) gave an INHIBITION of 33.4%. For `O=C(NCc1ccccn1)c1cnc(C2CCCN2)cn1` (stereo unspecified), the INHIBITION was 18.3%. For `O=C1CC(NCc2cnc(N3CCCC3)nc2)CN1c1ccccc1` (stereo unspecified), the INHIBITION was 43.9%. With `Cc1ccc2[nH]c(CN3CC[C@@H](N4CCN(C)CC4)[C@H](O)C3)c(C)c2c1` the INHIBITION was 34%. Molecule `Cc1oncc1C(=O)N1CC[C@H]2[C@@H]1CCC(=O)N2c1cccnc1` has an INHIBITION of 18.3%. `CCc1nc(CNc2ccc(F)cc2I)no1` gave an INHIBITION of -58.5%. Work on `CCN1CCNC(=O)C12CCN(C(=O)c1ccccn1)CC2` yielded an INHIBITION of -5.25%. With `O=C(c1ccsc1)N1CCc2nnc(COc3cncnc3)n2CC1` the INHIBITION was 53.9%. With `O=C(Cc1ccsc1)N1CCCC(c2n[nH]c3nccnc23)C1` (stereo unspecified) the INHIBITION was 59.1%. `CN(C)Cc1cnc(CC2CCN(CCc3ccccc3)CC2)cn1` gave an INHIBITION of 9.05%. With `CC(C)Oc1ccc(CN)c(C(F)(F)F)c1` the INHIBITION was 10%. For `CCS(=O)(=O)CCN1CCCC1c1noc(C)n1` (stereo unspecified), the INHIBITION was 16.8%. `O=C(NCC1CCCCC1)NC1CCCc2c1cnn2CCO` (stereo unspecified) was tested, and the INHIBITION was 55.1%. With `c1ccc2c(c1)CCN(c1ncnc3sc4c(c13)CCNC4)C2` the INHIBITION was 38.2%. `CC1CCN(c2ccc(=O)n(CC(=O)N(C)Cc3ccccc3)n2)CC1` showed an INHIBITION of -17.1%. For `Cc1cc(C)c2c(N3CCN(Cc4ncccc4C)CC3)ncnc2n1`, the INHIBITION was 58.1%. `CN(C)CCNC(=O)c1ccccc1NC(=O)c1cc(Cl)ccc1Cl` gave an INHIBITION of 44.4%. Molecule `O=S(=O)(c1cccs1)N1CC[C@@H](O)[C@@H]1Cc1ccncc1` has an INHIBITION of 71.9%. For `CCC1CN(CC(=O)NCC(C)C)CCO1` (stereo unspecified), the INHIBITION was 30.9%. `O=C(N1CCC(Oc2ccncc2)C1)C1(c2cccc(F)c2)CC1` (stereo unspecified) gave an INHIBITION of 25.1%. Work on `CCn1cc(NC(=O)C2CCC(=O)N2Cc2ccc(C)o2)cn1` (stereo unspecified) yielded an INHIBITION of 16.1%. `CN1CCN(Cc2ccncc2)C(=O)C12CCN(Cc1ccsc1)CC2` showed an INHIBITION of 1.34%. `CCn1cc2c(n1)CN(Cc1sccc1C)CC2COCC1CC1` (stereo unspecified) was tested, and the INHIBITION was 52%. For `COc1ccnc(N2CCN(C(=O)c3cccc(C#N)c3)CC2)n1`, the INHIBITION was 18.2%. In the case of `CN(C)CC(=O)N1CCC2(CC1)CN(c1ccsc1)C(=O)CO2`, the INHIBITION is reported as 47.2%. `COc1cc2c(cc1CN1CCc3sccc3C1C)OCO2` (stereo unspecified) gave an INHIBITION of 26.7%. With `CC(C)[C@H](CO)Nc1nccc(-c2c[nH]nc2-c2ccncc2)n1` the INHIBITION was -31.5%. `O=C1N(c2ccsc2)CCC12CCCN(Cc1ccccn1)C2` (stereo unspecified) gave an INHIBITION of -6.23%. `CN(CCc1ccccc1)Cc1cc(C(=O)N2CCSCC2)no1` was tested, and the INHIBITION was 40.5%. `CC(Cc1c(F)cccc1F)NC(=O)NCc1ncnn1C` (stereo unspecified) was tested, and the INHIBITION was 51.4%. Molecule `CC(=O)N1CC[C@@]2(C(=O)Nc3ccccc3)CCN(S(C)(=O)=O)CC[C@@H]12` has an INHIBITION of 41.2%. Work on `O=C(NCC1OCCc2cn(CC3CCOCC3)nc21)c1ccsc1` (stereo unspecified) yielded an INHIBITION of 49.3%. For `Cc1cnc(CN2CCN(C(C)c3nc(C)no3)CC2)cn1` (stereo unspecified), the INHIBITION was -14.8%. `O=C(NCC1CCOC1)c1ccc(-c2ccccc2)[nH]c1=O` (stereo unspecified) gave an INHIBITION of -26.6%. `O=C(NCc1ccncc1)c1ccc(Cl)cc1F` was tested, and the INHIBITION was -3.95%. Work on `COCCNc1ncc(-c2onc(C)c2C)c(-c2ccco2)n1` yielded an INHIBITION of 31.85%. In the case of `Cc1cnn(CCNCc2csc(-c3ncccn3)n2)c1`, the INHIBITION is reported as 27.95%. With `CCOC(=O)c1n[nH]cc1-c1cncn1CCn1nc(C)c(Cl)c1C` the INHIBITION was -39.4%. `C[C@@H](N)C(=O)N1CCC(c2[nH]ncc2-c2ccccc2)CC1` was tested, and the INHIBITION was 36.15%. Work on `CN(CCc1ccccn1)c1cnn(C)c(=O)c1Br` yielded an INHIBITION of -18.9%. In the case of `O=C(NCc1cc2n(n1)CCCN(Cc1ccc(CO)o1)C2)C1CCC1`, the INHIBITION is reported as 11.8%. In the case of `O=C(NC1CCCN(c2ncccn2)C1)c1ccoc1` (stereo unspecified), the INHIBITION is reported as -6.32%. Work on `Cc1ccc(OCC2CCCN(CC3CCOCC3)C2)cc1` (stereo unspecified) yielded an INHIBITION of 51.1%. For `CCc1ncc(C(=O)N2CCN(c3cnn(C)c(=O)c3)CC2)cn1`, the INHIBITION was 45.8%. Work on `Cc1ccccc1CC(C)(C)NC(=O)CCOc1cccc(C(N)=O)c1` yielded an INHIBITION of 69.7%. For `CCC(CCO)NS(=O)(=O)c1ccc(Br)cn1` (stereo unspecified), the INHIBITION was 65.4%. `COc1ccc(CCN2CC(n3nc(C)cc3C)C2)cc1` showed an INHIBITION of -6.61%. `CC(C)(C)CN[C@@H]1CO[C@H](CNC(=O)c2cccs2)[C@H]1O` was tested, and the INHIBITION was -7.29%. `O=C1Nc2ccccc2CN(CC2CC2)C12CCNC2` (stereo unspecified) was tested, and the INHIBITION was 46.6%. `Cn1nc(N2CCCC(C(=O)Nc3nccs3)C2)ccc1=O` (stereo unspecified) showed an INHIBITION of 21.5%. `Cc1ccccc1-c1cc(CC2(C(=O)O)CCOCC2)on1` was tested, and the INHIBITION was -21.4%. `CCOc1ccc(C(=O)Nc2ccn(CC)n2)cc1` was tested, and the INHIBITION was -125%. In the case of `N#Cc1ccccc1N1CC2(CCCCN2CC2CC2)CC1=O` (stereo unspecified), the INHIBITION is reported as 15.3%. `N#Cc1ccc(OCC(O)CN2CCC(c3ccn[nH]3)CC2)cc1` (stereo unspecified) gave an INHIBITION of 7.08%. With `O=C(NCCCC(=O)N1Cc2ccccc2C1)NCc1ccsc1` the INHIBITION was 23.5%.
